This passage reports sensor-assay potency score (higher = more potent) results from the OligoGym collection.
Further: reference of the scale not given here.

One assay deals with DPRX. Kind of assay: pooled miR-30 sensor sort-seq; sequence = guide strand. To be noted: shRNA.
TTTTGATGAATATGCTTGCATT gave a sensor-assay potency score (higher = more potent) of -1.14.

Consider TTTCCTGTGTGAATGCATCTGG, for which the sensor-assay potency score (higher = more potent) was 0.364. Sequence TGCTTCTTAGTGAACATGGTTC gave a sensor-assay potency score (higher = more potent) of -0.891. TTGGGGTACAGGATGAGCTGGA displayed a sensor-assay potency score (higher = more potent) of 0.271. With TCTTAGTGAACATGGTTCGTTT, the sensor-assay potency score (higher = more potent) was -0.457. The sequence TCGATGACCCGTGTACACCAGG displayed a sensor-assay potency score (higher = more potent) of -1.09. Sequence TTGCTTCTTAGTGAACATGGTT yielded a sensor-assay potency score (higher = more potent) of -0.403. In the case of TTTTGCTCTGTGATTCTTGAAC, the sensor-assay potency score (higher = more potent) was -0.966.

As to TATATATTAGGATCTCGGCAGC, the sensor-assay potency score (higher = more potent) was -0.886. The same measure, in the same setting: as for TTCTTAGTGAACATGGTTCGTT, the figure is 0.0305.

Sequence TAGTGTGTCTGCATTTCTCAGG yielded a sensor-assay potency score (higher = more potent) of -0.247.

A further assay has as its target DQX1. Described as above. To be noted: shRNA.
In turn, TTGCTCGCAATCGTCTTGCCTC gave a sensor-assay potency score (higher = more potent) of -0.154. As to TTGAATCTCAGAAACAATGGAA, the sensor-assay potency score (higher = more potent) is 0.304. As for TTCAGCAGCTCATAGTAGCGGG, the sensor-assay potency score (higher = more potent) was -0.681.

TTTTAGTAGTAACACCAGGGAG displayed a sensor-assay potency score (higher = more potent) of -0.895.

Sequence TTCTGATAGTATGACACCCAGA yielded a sensor-assay potency score (higher = more potent) of -1.09. Consider TATAAAGGCTTCATACACCTGG, for which the sensor-assay potency score (higher = more potent) was determined as 0.178. Sequence TGAGTGACCACAACCTTTCGGG yielded a sensor-assay potency score (higher = more potent) of 0.181. In turn, TTCTGGAGCAGGCTGGTCCAGG showed a sensor-assay potency score (higher = more potent) of -1.18. TAGGATTGTAAACACTTCGGAG yielded a sensor-assay potency score (higher = more potent) of -0.968. AACACTAGCACATCTCCTGGAA had a sensor-assay potency score (higher = more potent) of 0.212. The sequence TAGTATGACACCCAGATCTGAC gave a sensor-assay potency score (higher = more potent) of -0.721.

On to TTTAGTAGTAACACCAGGGAGC, for which the sensor-assay potency score (higher = more potent) is -0.54.

The next assay addresses DSPP. The assay is described as above. To be noted: shRNA.
TTGCTGCTGTCTGACTTGCTGT displayed a sensor-assay potency score (higher = more potent) of -1.02.

In the case of TTGCTATCACTGCTGTTGCTGC, the sensor-assay potency score (higher = more potent) was -0.741.

In turn, TTGGACAACAGCGACATCCTCA gave a sensor-assay potency score (higher = more potent) of 0.0891. The same measure, in the same setting: then TTTCTGAATTAGCATCATCATT, with -1.5; and TTATTAGTGTCTGATGTGCTAT, with -0.602; and TACTTGAGGTCCATCTTCTTGG, with -0.264. TATCACTGTCATCATCTTCTGC registered a sensor-assay potency score (higher = more potent) of -0.312.

In turn, TTCTCTATGGTTGAGCTTCTGG displayed a sensor-assay potency score (higher = more potent) of -0.413. The same measure, in the same setting: as for TTGCTGTCACTGCTGTCGCTGC, the figure is -0.804; as for TGTACTGACACATTTGATCTTG, 0.307; as for TTTGCTTTCTCTATGGTTGAGC, 0.0105. On to TTGTGTCTTGACATTGCCTTTG, for which the sensor-assay potency score (higher = more potent) was -0.762.

The sequence TATGTTGACAACCTCTCCTTGT gave a sensor-assay potency score (higher = more potent) of 0.37. In turn, TTTTTCGACATGTCTCTCCAGT showed a sensor-assay potency score (higher = more potent) of -0.00978. For the sequence TTCACTGCTATCACTGCTGTTG, the sensor-assay potency score (higher = more potent) is -0.29. On to TTTCTCTTGCTGTTGATCTGAG, for which the sensor-assay potency score (higher = more potent) is -0.329.

Regarding TCTATCACCTTCATGCACCAGG, the sensor-assay potency score (higher = more potent) turned out to be 0.183.
